Common to all, as to test: DAPPL (digital affinity profiling via proximity ligation, sequencing); 10 mM Tris-HCl pH 7.5, 50 mM NaCl, 1 mM DTT, 4% glycerol, room temperature, 30 min; GST-TFs on glutathione beads, 16-mer random dsDNA library, 0.1% formaldehyde crosslink after washing; high values mean tight binding
Common to all, as to conditions: protein: recombinant; tags: N-terminal GST; dsDNA, one strand shown

In one assay the target is T1, FLI1 (Homo sapiens, UniProt Q01543 1-452).
T1 sequence: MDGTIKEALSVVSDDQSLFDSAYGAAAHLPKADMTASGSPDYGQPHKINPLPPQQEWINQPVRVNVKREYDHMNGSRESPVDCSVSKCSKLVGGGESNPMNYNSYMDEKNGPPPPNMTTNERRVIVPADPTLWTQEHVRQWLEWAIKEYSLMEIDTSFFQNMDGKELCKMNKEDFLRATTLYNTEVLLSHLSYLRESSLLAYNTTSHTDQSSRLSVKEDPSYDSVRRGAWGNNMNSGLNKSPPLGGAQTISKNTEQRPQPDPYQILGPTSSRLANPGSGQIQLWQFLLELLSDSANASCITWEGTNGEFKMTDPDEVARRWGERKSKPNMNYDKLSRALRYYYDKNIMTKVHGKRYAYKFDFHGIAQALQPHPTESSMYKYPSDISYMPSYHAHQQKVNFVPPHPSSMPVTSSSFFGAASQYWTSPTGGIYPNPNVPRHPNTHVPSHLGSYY
The method in brief: (§1)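 Yeast served to express human transcription factors as GST fusions, which were then captured on glutathione beads and labelled with DNA barcodes. Pooled with a tag-only sample, they were incubated with 200 nmole of a 16-mer random double-stranded DNA library for 30 min at room temperature in Tris/NaCl/DTT/glycerol buffer, washed, crosslinked with 0.1% formaldehyde, ligated by proximity, amplified by PCR and sequenced. Dividing each hexamer's read frequency for a factor by its frequency for the tag-only sample gives the binding signal.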

A further assay concerns the target T2, ELK1 (Homo sapiens, UniProt P19419 1-428).
T2 sequence: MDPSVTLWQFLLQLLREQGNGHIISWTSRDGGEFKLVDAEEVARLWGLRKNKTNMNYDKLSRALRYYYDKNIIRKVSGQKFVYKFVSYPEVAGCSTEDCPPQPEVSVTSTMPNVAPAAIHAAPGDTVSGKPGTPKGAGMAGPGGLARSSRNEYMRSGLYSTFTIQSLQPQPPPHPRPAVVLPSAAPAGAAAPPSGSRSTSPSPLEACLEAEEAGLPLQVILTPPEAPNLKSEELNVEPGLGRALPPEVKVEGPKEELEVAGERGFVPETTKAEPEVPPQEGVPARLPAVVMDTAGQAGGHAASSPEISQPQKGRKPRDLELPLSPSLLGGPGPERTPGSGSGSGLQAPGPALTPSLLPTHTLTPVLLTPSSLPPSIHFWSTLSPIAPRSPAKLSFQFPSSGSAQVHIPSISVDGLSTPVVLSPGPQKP
The essentials: as §1

Another assay addresses T3, GABPA (Homo sapiens, UniProt Q06546 1-454).
T3 sequence: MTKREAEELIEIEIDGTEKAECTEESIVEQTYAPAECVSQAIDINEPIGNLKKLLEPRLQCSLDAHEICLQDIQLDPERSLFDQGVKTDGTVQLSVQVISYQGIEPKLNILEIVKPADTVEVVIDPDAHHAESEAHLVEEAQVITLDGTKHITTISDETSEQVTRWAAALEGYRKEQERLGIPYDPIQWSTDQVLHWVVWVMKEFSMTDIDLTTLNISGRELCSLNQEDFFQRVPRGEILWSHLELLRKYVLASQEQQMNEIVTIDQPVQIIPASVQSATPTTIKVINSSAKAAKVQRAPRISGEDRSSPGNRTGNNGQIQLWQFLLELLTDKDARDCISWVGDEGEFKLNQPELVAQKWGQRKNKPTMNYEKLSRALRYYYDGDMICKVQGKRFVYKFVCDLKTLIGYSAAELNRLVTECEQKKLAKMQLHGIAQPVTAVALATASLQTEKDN
The method in brief:
as §1

For the next assay, the target named is T4, ERG (Homo sapiens, UniProt P11308 1-479).
T4 sequence: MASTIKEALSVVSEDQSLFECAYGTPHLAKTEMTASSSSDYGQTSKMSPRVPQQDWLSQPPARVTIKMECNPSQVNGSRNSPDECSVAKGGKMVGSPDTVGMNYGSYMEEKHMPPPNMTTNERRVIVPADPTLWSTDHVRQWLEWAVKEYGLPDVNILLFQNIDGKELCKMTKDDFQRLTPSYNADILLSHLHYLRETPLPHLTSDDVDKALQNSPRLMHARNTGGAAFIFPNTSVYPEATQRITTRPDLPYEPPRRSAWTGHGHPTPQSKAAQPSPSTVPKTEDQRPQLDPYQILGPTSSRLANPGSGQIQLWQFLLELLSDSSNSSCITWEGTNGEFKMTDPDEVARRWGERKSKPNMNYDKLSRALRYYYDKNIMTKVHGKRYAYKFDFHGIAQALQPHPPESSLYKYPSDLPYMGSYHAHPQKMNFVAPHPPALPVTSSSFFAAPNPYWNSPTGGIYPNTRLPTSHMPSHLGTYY
The essentials: as §1

The next assay addresses ELF1 (Homo sapiens, UniProt P32519 1-619). The method in brief:
as §1

Another assay addresses T5, EHF (Homo sapiens, UniProt Q9NZC4 1-300).
T5 sequence: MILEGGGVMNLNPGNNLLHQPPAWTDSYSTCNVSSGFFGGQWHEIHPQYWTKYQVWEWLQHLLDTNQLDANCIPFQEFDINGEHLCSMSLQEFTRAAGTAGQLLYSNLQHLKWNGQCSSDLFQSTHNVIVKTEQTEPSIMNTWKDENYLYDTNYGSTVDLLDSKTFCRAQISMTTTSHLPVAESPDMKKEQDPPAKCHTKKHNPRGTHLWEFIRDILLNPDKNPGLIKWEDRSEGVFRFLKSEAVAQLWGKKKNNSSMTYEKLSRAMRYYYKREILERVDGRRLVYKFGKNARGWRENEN
The essentials:
as §1

The next assay addresses SPI1 (Homo sapiens, UniProt P17947 1-270). The method in brief:
as §1

The next assay has as its target SPIB (Homo sapiens, UniProt Q01892 1-262). The essentials:
as §1

The target of another assay is T6, ELK3 (Homo sapiens, UniProt P41970 1-407).
T6 sequence: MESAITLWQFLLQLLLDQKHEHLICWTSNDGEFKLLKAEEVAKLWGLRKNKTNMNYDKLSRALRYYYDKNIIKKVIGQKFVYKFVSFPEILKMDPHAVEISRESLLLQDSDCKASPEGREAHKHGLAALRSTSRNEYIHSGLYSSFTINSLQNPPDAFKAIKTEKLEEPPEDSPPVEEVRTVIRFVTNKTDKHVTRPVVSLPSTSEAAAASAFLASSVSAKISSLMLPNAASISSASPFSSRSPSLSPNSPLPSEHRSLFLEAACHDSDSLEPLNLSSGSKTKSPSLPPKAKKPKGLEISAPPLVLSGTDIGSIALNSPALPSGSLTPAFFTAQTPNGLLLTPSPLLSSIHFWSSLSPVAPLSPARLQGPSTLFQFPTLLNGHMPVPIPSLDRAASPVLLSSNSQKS
The essentials: as §1

The values that follow come from publication PMC7862700, “An all-to-all approach to the identification of sequence-specific readers for epigenetic DNA modifications on cytosine”.

Chain of ELF1 (P32519 whole entry): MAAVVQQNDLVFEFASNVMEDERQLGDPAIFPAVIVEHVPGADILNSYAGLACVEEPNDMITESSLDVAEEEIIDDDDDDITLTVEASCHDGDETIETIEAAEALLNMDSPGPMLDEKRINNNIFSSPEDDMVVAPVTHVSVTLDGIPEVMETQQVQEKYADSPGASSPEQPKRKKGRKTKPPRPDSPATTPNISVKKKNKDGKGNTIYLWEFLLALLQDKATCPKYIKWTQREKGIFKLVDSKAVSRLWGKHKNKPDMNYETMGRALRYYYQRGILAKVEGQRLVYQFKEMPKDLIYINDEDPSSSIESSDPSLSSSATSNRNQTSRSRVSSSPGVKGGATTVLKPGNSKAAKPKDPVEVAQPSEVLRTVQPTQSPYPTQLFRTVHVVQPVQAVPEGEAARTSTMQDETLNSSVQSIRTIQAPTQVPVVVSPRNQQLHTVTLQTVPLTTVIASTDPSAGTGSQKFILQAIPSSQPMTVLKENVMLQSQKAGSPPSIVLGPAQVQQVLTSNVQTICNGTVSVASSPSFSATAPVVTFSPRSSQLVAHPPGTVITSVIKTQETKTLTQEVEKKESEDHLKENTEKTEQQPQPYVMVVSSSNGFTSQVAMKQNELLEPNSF
Chain of SPIB (Q01892 whole entry): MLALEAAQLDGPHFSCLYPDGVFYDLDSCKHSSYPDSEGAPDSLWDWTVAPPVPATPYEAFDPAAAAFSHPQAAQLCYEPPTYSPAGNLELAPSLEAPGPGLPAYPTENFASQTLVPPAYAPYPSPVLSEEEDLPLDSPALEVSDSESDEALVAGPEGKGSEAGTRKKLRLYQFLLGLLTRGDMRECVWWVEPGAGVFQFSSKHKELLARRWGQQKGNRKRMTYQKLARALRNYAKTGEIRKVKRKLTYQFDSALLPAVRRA

Consider TTCTCC, for which the binding signal with FLI1 is 1.42 fold enrichment (6-mer frequency, TF over GST control); with ELK1 it was 1.45 fold enrichment (6-mer frequency, TF over GST control); in the assay with GABPA, 1.6 fold enrichment (6-mer frequency, TF over GST control); with ERG, 1.43 fold enrichment (6-mer frequency, TF over GST control); in the assay with ELF1 it was 1.56 fold enrichment (6-mer frequency, TF over GST control); with EHF it was 1.62 fold enrichment (6-mer frequency, TF over GST control). For the same sequence, the binding signal was 1.63 fold enrichment (6-mer frequency, TF over GST control) with SPI1; 1.61 fold enrichment (6-mer frequency, TF over GST control) in the assay with SPIB; 1.6 fold enrichment (6-mer frequency, TF over GST control) with ELK3.

For the sequence ATCGAC, the binding signal with FLI1 is 1.13 fold enrichment (6-mer frequency, TF over GST control); with ELK1 it was 1.11 fold enrichment (6-mer frequency, TF over GST control); with GABPA, 1.17 fold enrichment (6-mer frequency, TF over GST control); with ERG, 1.1 fold enrichment (6-mer frequency, TF over GST control); with ELF1 it was 1.24 fold enrichment (6-mer frequency, TF over GST control); with EHF, 1.12 fold enrichment (6-mer frequency, TF over GST control). The binding signal is 1.15 fold enrichment (6-mer frequency, TF over GST control) with SPI1; 1.11 fold enrichment (6-mer frequency, TF over GST control) with SPIB; 1.27 fold enrichment (6-mer frequency, TF over GST control) in the assay with ELK3.

Turning to TCCCGG, the binding signal was 2.29 fold enrichment (6-mer frequency, TF over GST control) with FLI1; 2.07 fold enrichment (6-mer frequency, TF over GST control) with ELK1; 2.14 fold enrichment (6-mer frequency, TF over GST control) with GABPA; 2.22 fold enrichment (6-mer frequency, TF over GST control) in the assay with ERG; 2.12 fold enrichment (6-mer frequency, TF over GST control) with ELF1; 2.19 fold enrichment (6-mer frequency, TF over GST control) with EHF. Moreover, the binding signal in the assay with SPI1 was 2.01 fold enrichment (6-mer frequency, TF over GST control); in the assay with SPIB it was 2.43 fold enrichment (6-mer frequency, TF over GST control); in the assay with ELK3, 1.96 fold enrichment (6-mer frequency, TF over GST control).

AAACGC: the binding signal with FLI1 is 1.24 fold enrichment (6-mer frequency, TF over GST control); with ELK1, 1.17 fold enrichment (6-mer frequency, TF over GST control); in the assay with GABPA it was 1.28 fold enrichment (6-mer frequency, TF over GST control); with ERG, 1.34 fold enrichment (6-mer frequency, TF over GST control); with ELF1, 1.27 fold enrichment (6-mer frequency, TF over GST control); with EHF it was 1.25 fold enrichment (6-mer frequency, TF over GST control). Also, the binding signal in the assay with SPI1 was 1.22 fold enrichment (6-mer frequency, TF over GST control); in the assay with SPIB, 1.22 fold enrichment (6-mer frequency, TF over GST control); with ELK3, 1.15 fold enrichment (6-mer frequency, TF over GST control).

GCTATA: the binding signal with FLI1 was 1.17 fold enrichment (6-mer frequency, TF over GST control); in the assay with ELK1, 1.11 fold enrichment (6-mer frequency, TF over GST control); with GABPA, 1.16 fold enrichment (6-mer frequency, TF over GST control); in the assay with ERG it was 1.16 fold enrichment (6-mer frequency, TF over GST control); with ELF1 it was 1.19 fold enrichment (6-mer frequency, TF over GST control); with EHF it was 1.16 fold enrichment (6-mer frequency, TF over GST control). Further, the binding signal in the assay with SPI1 was 1.09 fold enrichment (6-mer frequency, TF over GST control); with SPIB it was 1.25 fold enrichment (6-mer frequency, TF over GST control); in the assay with ELK3, 1.24 fold enrichment (6-mer frequency, TF over GST control).

For ATGACT, the binding signal is 1.5 fold enrichment (6-mer frequency, TF over GST control) in the assay with FLI1; 1.42 fold enrichment (6-mer frequency, TF over GST control) with ELK1; 1.39 fold enrichment (6-mer frequency, TF over GST control) with GABPA; 1.44 fold enrichment (6-mer frequency, TF over GST control) with ERG; 1.42 fold enrichment (6-mer frequency, TF over GST control) with ELF1; 1.35 fold enrichment (6-mer frequency, TF over GST control) with EHF. The binding signal with SPI1 was 1.51 fold enrichment (6-mer frequency, TF over GST control); in the assay with SPIB, 1.52 fold enrichment (6-mer frequency, TF over GST control); with ELK3, 1.33 fold enrichment (6-mer frequency, TF over GST control).

In the case of CCTTAG, the binding signal with FLI1 was 1.3 fold enrichment (6-mer frequency, TF over GST control); in the assay with ELK1, 1.3 fold enrichment (6-mer frequency, TF over GST control); with GABPA, 1.18 fold enrichment (6-mer frequency, TF over GST control); in the assay with ERG, 1.24 fold enrichment (6-mer frequency, TF over GST control); with ELF1 it was 1.27 fold enrichment (6-mer frequency, TF over GST control); with EHF, 1.3 fold enrichment (6-mer frequency, TF over GST control). For the same sequence, the binding signal is 1.21 fold enrichment (6-mer frequency, TF over GST control) in the assay with SPI1; 1.34 fold enrichment (6-mer frequency, TF over GST control) with SPIB; 1.23 fold enrichment (6-mer frequency, TF over GST control) in the assay with ELK3.
